# Reference: article PMC7862700, “An all-to-all approach to the identification of sequence-specific readers for epigenetic DNA modifications on cytosine”
# Columns and labels:
# Test in all cases: DAPPL (digital affinity profiling via proximity ligation, sequencing); 10 mM Tris-HCl pH 7.5, 50 mM NaCl, 1 mM DTT, 4% glycerol, room temperature, 30 min; GST-TFs on glutathione beads, 16-mer random dsDNA library, 0.1% formaldehyde crosslink after washing; high values mean tight binding
# Conditions in all cases: protein: recombinant; tags: N-terminal GST; dsDNA, one strand shown
# FLI1 = target: T1, FLI1 (Homo sapiens, UniProt Q01543 1-452)
# T1 sequence: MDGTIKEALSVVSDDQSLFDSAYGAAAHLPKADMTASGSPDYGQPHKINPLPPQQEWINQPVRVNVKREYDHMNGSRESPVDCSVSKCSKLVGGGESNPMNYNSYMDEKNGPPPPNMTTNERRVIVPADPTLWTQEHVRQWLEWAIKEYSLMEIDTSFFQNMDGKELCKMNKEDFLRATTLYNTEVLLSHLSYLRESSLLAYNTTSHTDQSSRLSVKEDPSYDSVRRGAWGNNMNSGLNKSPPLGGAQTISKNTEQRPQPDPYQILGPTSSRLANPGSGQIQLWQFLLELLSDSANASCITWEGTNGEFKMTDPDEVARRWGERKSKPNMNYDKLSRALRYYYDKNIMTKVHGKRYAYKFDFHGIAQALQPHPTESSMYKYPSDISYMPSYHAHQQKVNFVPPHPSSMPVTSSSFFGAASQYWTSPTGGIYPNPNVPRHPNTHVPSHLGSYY
# How it was run: (§1)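 Each value of binding signal is a hexamer's read frequency for a factor divided by the same hexamer's frequency in the tag-only sample. Barcoded, bead-captured GST fusions of human transcription factors made in yeast were pooled with that sample and incubated with 200 nmole of a random double-stranded 16-mer DNA library in Tris/NaCl/DTT/glycerol buffer at room temperature for 30 min. Washing, 0.1% formaldehyde crosslinking, proximity ligation, PCR and Illumina NextSeq500 sequencing followed.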
# ELK1 = target: T2, ELK1 (Homo sapiens, UniProt P19419 1-428)
# T2 sequence: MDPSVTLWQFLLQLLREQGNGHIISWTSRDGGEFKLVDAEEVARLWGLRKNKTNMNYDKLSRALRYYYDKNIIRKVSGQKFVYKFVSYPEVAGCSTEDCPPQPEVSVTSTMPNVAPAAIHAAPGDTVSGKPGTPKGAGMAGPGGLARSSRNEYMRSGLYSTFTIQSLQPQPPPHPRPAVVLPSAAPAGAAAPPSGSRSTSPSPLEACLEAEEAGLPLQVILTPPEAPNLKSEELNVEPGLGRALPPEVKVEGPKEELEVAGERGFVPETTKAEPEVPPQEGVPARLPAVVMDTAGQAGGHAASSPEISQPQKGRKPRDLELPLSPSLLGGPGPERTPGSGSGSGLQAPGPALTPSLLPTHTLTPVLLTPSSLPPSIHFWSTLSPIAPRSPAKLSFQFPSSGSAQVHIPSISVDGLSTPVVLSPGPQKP
# How it was run: as §1
# GABPA = target: T3, GABPA (Homo sapiens, UniProt Q06546 1-454)
# T3 sequence: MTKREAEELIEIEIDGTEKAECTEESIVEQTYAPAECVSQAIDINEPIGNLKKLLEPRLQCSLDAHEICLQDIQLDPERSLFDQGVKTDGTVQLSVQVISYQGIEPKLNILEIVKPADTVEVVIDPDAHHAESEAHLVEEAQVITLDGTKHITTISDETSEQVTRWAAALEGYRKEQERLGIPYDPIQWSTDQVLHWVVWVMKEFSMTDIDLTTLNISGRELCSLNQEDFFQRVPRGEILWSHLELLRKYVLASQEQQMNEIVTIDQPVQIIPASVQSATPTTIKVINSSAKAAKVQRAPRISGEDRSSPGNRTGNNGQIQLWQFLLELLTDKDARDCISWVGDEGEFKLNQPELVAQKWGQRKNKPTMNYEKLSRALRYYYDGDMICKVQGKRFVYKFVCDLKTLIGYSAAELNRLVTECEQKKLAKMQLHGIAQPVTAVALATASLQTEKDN
# How it was run: as §1
# ERG = target: T4, ERG (Homo sapiens, UniProt P11308 1-479)
# T4 sequence: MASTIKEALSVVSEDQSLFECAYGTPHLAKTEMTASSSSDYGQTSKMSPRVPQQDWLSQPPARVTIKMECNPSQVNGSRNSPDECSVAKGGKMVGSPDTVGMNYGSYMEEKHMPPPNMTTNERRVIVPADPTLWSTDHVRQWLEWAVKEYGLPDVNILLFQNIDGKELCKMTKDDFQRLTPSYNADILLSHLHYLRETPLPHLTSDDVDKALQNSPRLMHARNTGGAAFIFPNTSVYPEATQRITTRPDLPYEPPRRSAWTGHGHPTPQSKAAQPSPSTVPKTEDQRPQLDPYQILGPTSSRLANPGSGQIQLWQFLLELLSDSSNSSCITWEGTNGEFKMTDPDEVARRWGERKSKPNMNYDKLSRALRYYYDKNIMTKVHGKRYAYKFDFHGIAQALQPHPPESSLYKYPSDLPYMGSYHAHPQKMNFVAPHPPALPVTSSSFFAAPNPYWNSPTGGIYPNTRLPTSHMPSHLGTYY
# How it was run: as §1
# ELF1 = ELF1 (Homo sapiens, UniProt P32519 1-619)
# Sequence of ELF1 (P32519 whole entry): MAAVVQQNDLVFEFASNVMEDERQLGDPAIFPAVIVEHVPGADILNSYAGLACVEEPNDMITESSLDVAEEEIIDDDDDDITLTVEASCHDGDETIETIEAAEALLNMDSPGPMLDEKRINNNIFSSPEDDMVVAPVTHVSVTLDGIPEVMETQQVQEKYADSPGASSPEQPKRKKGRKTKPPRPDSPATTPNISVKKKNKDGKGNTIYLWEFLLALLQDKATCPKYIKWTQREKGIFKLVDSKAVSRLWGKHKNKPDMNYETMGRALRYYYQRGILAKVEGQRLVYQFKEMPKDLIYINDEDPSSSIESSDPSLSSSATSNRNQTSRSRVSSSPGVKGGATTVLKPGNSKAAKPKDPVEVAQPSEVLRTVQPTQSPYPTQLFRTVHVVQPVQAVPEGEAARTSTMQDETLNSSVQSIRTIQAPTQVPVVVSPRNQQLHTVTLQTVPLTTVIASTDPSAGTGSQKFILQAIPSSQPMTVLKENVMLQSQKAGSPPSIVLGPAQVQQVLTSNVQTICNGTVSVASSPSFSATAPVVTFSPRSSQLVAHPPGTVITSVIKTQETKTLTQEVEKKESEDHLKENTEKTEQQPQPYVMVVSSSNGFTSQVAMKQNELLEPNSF
# How it was run: as §1
# EHF = target: T5, EHF (Homo sapiens, UniProt Q9NZC4 1-300)
# T5 sequence: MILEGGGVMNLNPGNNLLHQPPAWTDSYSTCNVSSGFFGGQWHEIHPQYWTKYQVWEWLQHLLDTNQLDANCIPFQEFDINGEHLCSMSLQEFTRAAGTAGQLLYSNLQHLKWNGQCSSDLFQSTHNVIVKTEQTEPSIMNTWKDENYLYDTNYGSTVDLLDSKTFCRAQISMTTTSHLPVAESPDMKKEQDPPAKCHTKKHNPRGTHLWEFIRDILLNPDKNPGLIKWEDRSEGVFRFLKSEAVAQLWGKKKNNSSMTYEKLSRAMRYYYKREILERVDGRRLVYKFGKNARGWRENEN
# How it was run: as §1
# SPI1 = SPI1 (Homo sapiens, UniProt P17947 1-270)
# How it was run: as §1
# SPIB = SPIB (Homo sapiens, UniProt Q01892 1-262)
# Sequence of SPIB (Q01892 whole entry): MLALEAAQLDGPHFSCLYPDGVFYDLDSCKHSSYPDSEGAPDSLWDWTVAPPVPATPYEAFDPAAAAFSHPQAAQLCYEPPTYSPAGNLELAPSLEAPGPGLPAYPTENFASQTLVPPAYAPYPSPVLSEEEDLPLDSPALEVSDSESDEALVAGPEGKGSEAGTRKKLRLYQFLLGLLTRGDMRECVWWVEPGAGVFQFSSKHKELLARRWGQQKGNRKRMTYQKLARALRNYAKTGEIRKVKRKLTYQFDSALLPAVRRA
# How it was run: as §1
# ELK3 = target: T6, ELK3 (Homo sapiens, UniProt P41970 1-407)
# T6 sequence: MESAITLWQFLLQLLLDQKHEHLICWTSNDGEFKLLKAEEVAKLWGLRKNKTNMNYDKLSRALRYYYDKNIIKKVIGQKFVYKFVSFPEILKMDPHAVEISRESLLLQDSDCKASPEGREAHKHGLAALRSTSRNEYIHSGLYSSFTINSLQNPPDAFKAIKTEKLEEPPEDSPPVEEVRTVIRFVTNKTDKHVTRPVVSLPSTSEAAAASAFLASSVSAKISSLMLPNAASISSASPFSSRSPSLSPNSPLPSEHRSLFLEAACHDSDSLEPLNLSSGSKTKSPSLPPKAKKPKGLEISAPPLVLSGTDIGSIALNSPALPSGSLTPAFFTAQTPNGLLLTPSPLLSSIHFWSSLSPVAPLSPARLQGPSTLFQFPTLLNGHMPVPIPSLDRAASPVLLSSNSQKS
# How it was run: as §1
# FEV = target: T7, FEV (Homo sapiens, UniProt Q99581 1-238)
# T7 sequence: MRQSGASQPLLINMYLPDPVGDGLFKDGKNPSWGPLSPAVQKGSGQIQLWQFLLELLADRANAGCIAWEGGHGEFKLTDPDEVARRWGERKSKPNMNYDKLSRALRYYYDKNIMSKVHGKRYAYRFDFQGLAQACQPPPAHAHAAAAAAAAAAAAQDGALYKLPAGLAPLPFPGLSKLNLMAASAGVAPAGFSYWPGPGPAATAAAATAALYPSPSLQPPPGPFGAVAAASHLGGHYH
# How it was run: as §1
# ETV5 = ETV5 (Homo sapiens, UniProt P41161 1-510)
# Sequence of ETV5 (P41161 whole entry): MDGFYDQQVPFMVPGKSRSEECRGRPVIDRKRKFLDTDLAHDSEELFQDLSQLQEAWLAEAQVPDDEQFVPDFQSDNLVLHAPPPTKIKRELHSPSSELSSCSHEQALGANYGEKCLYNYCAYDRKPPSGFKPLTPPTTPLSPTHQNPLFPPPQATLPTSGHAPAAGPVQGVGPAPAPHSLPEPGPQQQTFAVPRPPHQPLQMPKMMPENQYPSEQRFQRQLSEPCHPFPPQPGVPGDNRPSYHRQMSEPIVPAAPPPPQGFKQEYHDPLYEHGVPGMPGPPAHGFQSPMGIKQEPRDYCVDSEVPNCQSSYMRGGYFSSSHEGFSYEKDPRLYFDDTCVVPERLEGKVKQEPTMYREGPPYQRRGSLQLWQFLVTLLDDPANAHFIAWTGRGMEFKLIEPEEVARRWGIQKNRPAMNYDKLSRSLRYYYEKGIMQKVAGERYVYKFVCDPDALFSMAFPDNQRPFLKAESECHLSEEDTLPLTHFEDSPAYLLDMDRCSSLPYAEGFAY
# How it was run: as §1
# SPIC = target: T8, SPIC (Homo sapiens, UniProt Q8N5J4 1-248)
# T8 sequence: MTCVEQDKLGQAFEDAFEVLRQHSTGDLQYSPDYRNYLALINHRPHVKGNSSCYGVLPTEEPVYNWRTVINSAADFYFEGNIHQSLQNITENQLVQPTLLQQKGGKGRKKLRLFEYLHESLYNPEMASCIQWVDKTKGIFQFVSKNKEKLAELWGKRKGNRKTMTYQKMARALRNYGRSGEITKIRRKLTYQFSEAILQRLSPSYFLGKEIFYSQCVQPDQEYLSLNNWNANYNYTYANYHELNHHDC
# How it was run: as §1
# ELF4 = ELF4 (Homo sapiens, UniProt Q99607 1-663)
# Sequence of ELF4 (Q99607 whole entry): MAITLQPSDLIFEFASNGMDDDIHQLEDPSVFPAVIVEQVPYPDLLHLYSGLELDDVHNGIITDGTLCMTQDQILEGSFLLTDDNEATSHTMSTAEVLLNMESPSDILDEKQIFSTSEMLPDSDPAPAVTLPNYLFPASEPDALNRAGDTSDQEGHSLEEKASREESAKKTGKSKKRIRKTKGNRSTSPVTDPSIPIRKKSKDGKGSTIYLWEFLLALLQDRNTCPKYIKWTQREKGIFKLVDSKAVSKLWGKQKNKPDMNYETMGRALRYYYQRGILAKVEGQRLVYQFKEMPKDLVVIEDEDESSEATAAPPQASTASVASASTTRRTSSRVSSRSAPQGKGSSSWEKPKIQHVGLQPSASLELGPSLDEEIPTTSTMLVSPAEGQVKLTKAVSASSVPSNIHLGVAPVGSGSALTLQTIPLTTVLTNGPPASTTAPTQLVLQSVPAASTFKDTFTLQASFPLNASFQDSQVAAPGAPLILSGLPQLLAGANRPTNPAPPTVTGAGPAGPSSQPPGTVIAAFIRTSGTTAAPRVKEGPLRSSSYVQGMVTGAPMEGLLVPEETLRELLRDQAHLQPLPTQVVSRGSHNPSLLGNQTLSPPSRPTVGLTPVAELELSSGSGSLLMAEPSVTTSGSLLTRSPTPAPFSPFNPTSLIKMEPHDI
# How it was run: as §1
# ELK4 = target: T9, ELK4 (Homo sapiens, UniProt P28324-2 1-405)
# T9 sequence: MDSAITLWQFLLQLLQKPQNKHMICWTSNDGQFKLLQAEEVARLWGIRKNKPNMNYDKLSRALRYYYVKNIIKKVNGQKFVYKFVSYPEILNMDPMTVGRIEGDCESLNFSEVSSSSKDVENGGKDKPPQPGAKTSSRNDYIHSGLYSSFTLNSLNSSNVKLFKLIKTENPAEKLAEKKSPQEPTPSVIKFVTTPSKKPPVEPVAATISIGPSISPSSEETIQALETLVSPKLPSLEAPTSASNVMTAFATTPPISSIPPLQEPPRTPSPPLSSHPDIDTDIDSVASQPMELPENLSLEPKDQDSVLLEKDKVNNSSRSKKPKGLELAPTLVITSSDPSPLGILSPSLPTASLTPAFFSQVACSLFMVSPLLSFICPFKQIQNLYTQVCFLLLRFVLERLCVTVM
# How it was run: as §1
# ETV2 = target: T10, ETV2 (Homo sapiens, UniProt O00321 1-342)
# T10 sequence: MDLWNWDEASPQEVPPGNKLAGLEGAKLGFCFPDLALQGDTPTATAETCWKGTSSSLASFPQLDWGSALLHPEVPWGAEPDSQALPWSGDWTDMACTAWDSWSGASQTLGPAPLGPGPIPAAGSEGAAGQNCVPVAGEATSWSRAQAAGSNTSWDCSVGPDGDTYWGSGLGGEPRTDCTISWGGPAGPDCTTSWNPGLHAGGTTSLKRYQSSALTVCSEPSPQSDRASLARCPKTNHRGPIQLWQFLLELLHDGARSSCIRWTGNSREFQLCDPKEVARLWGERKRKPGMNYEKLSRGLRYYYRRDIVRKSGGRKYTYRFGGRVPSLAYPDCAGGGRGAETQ
# How it was run: as §1
# ELF3 = target: T11, ELF3 (Homo sapiens, UniProt P78545 1-371)
# T11 sequence: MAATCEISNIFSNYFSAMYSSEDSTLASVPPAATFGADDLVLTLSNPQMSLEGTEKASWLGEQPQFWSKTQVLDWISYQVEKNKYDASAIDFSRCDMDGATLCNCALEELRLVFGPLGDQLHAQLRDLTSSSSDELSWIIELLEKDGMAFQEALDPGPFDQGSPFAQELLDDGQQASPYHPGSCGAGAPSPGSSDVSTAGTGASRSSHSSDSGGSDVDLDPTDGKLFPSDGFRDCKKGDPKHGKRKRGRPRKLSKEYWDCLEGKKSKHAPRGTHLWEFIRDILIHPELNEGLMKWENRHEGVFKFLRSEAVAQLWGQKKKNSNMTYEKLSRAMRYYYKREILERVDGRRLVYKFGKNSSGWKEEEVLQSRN
# How it was run: as §1
# ETV1 = ETV1 (Homo sapiens, UniProt P50549 1-477)
# Sequence of ETV1 (P50549 whole entry): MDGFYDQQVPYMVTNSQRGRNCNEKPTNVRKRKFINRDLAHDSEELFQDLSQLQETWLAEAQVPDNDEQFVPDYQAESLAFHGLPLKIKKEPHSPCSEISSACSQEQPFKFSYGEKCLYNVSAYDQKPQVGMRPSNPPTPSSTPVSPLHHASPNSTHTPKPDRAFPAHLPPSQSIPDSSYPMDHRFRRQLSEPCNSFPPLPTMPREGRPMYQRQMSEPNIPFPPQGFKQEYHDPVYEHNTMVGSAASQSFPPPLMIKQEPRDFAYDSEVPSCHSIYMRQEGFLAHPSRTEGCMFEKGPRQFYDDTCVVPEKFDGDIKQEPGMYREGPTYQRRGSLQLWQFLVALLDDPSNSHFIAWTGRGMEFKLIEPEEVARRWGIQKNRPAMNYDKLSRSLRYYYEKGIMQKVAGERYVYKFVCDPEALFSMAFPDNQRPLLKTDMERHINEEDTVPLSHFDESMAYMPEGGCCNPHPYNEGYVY
# How it was run: as §1
Sequence,binding signal (FLI1),binding signal (ELK1),binding signal (GABPA),binding signal (ERG),binding signal (ELF1),binding signal (EHF),binding signal (SPI1),binding signal (SPIB),binding signal (ELK3),binding signal (FEV),binding signal (ETV5),binding signal (SPIC),binding signal (ELF4),binding signal (ELK4),binding signal (ETV2),binding signal (ELF3),binding signal (ETV1)
GATGTC,"1.25 fold enrichment (6-mer frequency, TF over GST control)","1.37 fold enrichment (6-mer frequency, TF over GST control)","1.24 fold enrichment (6-mer frequency, TF over GST control)","1.41 fold enrichment (6-mer frequency, TF over GST control)","1.22 fold enrichment (6-mer frequency, TF over GST control)","1.31 fold enrichment (6-mer frequency, TF over GST control)","1.23 fold enrichment (6-mer frequency, TF over GST control)","1.37 fold enrichment (6-mer frequency, TF over GST control)","1.19 fold enrichment (6-mer frequency, TF over GST control)","1.59 fold enrichment (6-mer frequency, TF over GST control)","1.37 fold enrichment (6-mer frequency, TF over GST control)","1.23 fold enrichment (6-mer frequency, TF over GST control)","1.24 fold enrichment (6-mer frequency, TF over GST control)","1.15 fold enrichment (6-mer frequency, TF over GST control)","1.24 fold enrichment (6-mer frequency, TF over GST control)","1.25 fold enrichment (6-mer frequency, TF over GST control)","1.3 fold enrichment (6-mer frequency, TF over GST control)"
CGTTAC,"1.17 fold enrichment (6-mer frequency, TF over GST control)","1.09 fold enrichment (6-mer frequency, TF over GST control)","1.08 fold enrichment (6-mer frequency, TF over GST control)","1.11 fold enrichment (6-mer frequency, TF over GST control)","1.12 fold enrichment (6-mer frequency, TF over GST control)","1.14 fold enrichment (6-mer frequency, TF over GST control)","1.27 fold enrichment (6-mer frequency, TF over GST control)","1.11 fold enrichment (6-mer frequency, TF over GST control)","1.21 fold enrichment (6-mer frequency, TF over GST control)","1.13 fold enrichment (6-mer frequency, TF over GST control)","1.08 fold enrichment (6-mer frequency, TF over GST control)","1.05 fold enrichment (6-mer frequency, TF over GST control)","1.07 fold enrichment (6-mer frequency, TF over GST control)","1.02 fold enrichment (6-mer frequency, TF over GST control)","1.02 fold enrichment (6-mer frequency, TF over GST control)","1.04 fold enrichment (6-mer frequency, TF over GST control)","1.17 fold enrichment (6-mer frequency, TF over GST control)"
